# dFosB act-1 – activators of delta FosB homodimer, primary screen, biochemical, fluorescence polarization, TAMRA-CDK5 oligo, single point; activation, % at 25 µM; AID 493131, 2011; Protein FosB (Mus musculus), P13346; actives 0.99% (n = 340,000); purified delta FosB; percent of positive-control signal above neutral wells;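 active = mean activation above about 17%, with every replicate also reaching it, limit read from the data, passing the limit was not always enough; inconclusive = only one of the two conditions met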
# Target sequence (P13346 whole entry, looked up): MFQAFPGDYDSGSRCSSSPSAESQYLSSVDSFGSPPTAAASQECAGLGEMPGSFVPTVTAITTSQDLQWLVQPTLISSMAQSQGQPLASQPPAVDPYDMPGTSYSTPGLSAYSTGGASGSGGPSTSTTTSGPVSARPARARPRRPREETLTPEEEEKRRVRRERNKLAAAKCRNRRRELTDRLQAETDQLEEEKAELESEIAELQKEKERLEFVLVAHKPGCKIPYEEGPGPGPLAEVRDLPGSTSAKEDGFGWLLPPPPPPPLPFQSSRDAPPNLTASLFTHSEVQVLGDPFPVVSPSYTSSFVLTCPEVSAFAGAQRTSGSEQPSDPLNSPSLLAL
# DYRK1A inh – rat Dyrk1A kinase inhibitors, primary screen, biochemical, single point, plate reader. Dual specificity tyrosine-phosphorylation-regulated kinase 1A (Rattus norvegicus), Q63470. ADP-Glo luminescence, NFATc1 peptide. inhibition, % at 12.5 µM. actives 0.43% (n = 310,000). AID 504441, 2011; in the data active = inhibition above about 50%;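 also: plate controls were vehicle with enzyme for no effect and no enzyme for full effect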
# Bfl-1 A1 inh – caspase 3/7 activation in MEF A1-2A-BIM cells, primary screen, A1 inhibitor project, cell-based, luminescence, HTS. Caspase-Glo 3/7 luminescence, 3 h; percent of clofoctol response, vehicle zero. caspase activation, % (concentration not given with the values). actives 0.066% (n = 330,000). AID 2462, 2010;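 active = over half of replicate activation scores above 10%, or exactly half above 10 with the replicate mean above 10; inconclusive = replicate mean below 10 yet half the replicates above 10; inactive = over half of replicates below 10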
# B2AR ag – beta2AR agonists driving receptor internalization, primary screen, cell-based, FAP fluorogen, flow cytometry; Am2.2-beta2AR cells; response, % (no concentration beside the values); actives 0.43% (n = 340,000); AID 504454, 2011;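 active = response above a set limit, near 3 SD of response in nonfluorescent compounds, cut at about 42% in these data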
# dFosB act-2 – activators of mouse delta FosB DNA binding, confirmation, biochemical, fluorescence polarization, TAMRA-CDK5 oligo, cherry-picked samples. 2,400 tested, under 10 active. activation, % at 24.9 µM. purified delta FosB; normalised: neutral wells 0, positive control 100. shares compounds with dFosB act-1;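 active = highest replicate activation at or above 34% and every replicate reaching that threshold; inconclusive = meets only one of the two criteria; inactive = meets neither criterion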;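 also: higher polarization means more probe DNA bound by delta FosB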
# Active calls of the source: *; ? = inconclusive; / = no result given. This is a sample that favours compounds with a hit; in the whole collection about 1.6% have one here.
SMILES,dFosB act-1,DYRK1A inh,Bfl-1 A1 inh,B2AR ag,dFosB act-2
CCOc1ccc(/C=C2\SC(=S)N(CC(=O)Nc3ccccn3)C2=O)cc1,22*,2,-2,3,/
CCC(C)C(NC(N)=O)C(=O)Nc1ccc(OCc2ccccc2)cc1 (stereo not drawn),43*,-10,-1,-5,6
COc1ccc(-c2nc(C(N)=O)c3[nH]c(=O)n(-c4cccc(Cl)c4)c3n2)cc1OC,29*,1,/,-8,-17
COc1ccc(-c2cc(C)no2)cc1S(=O)(=O)N1CC(=O)Nc2ccccc21,-9,-3,-1,14,/
CC(=O)c1nn(-c2cccc(Br)c2)cc1C(=O)c1ccc(Cl)cc1,28*,-3,0,-3,4
CS(=O)(=O)c1nc(-c2cccs2)cc(C(F)(F)F)n1,/,/,8.2*,/,/
Cc1c(C)c2ccc(O)c(CN3CCN(C)CC3)c2oc1=O,-4,3,-1,-10,/
COc1ccc(OCC(=O)Nc2c3c(nn2-c2ccc(OC)cc2)CS(=O)(=O)C3)cc1,-8,4,-3,3,/
COc1cccc(Nc2c([N+](=O)[O-])cncc2[N+](=O)[O-])c1,-2,15,1,2,/
O=C1Cc2c([nH]c3ccc([N+](=O)[O-])cc23)-c2ccccc2N1,31*,/,/,-4,3
Nc1cccc(C2=Nc3cccc4cccc(c34)N2)c1,?,0,0,-1,/
Cc1ccc(NC(=O)Cn2nnc(C(=O)NCCc3ccccc3)c2N)cc1Cl,19*,-1,0,4,2
O=C(Cn1cc(C(=O)C2CC2)c2ccccc21)NCc1ccc2c(c1)OCO2,22*,0,1,-12,5
Cc1ccc(NC(=O)CC2S/C(=N/N=C/c3ccco3)NC2=O)cc1Cl (stereo not drawn),33*,5,1,-13,-1
Cc1cccc(NC(=O)NNC(=O)COc2ccc(Cl)cc2)c1,35*,-4,1,3,2
OCC(O)CN1CCCC1 (stereo not drawn),/,/,0,9,/
NS(=O)(=O)c1ccc(CNC(=O)c2cc(-c3ccccn3)nc3ccc(Cl)cc23)cc1,21*,2,0,-7,-2
CO/N=C/C(C#N)=C/c1cc(C(=O)c2ccc(F)cc2)cn1C,50*,5,0,-6,3
O=C(Nc1cccnc1)c1cc(-c2cccnc2)nc2ccc(Br)cc12,-22,4,/,4,/
Cc1ccc(S(=O)(=O)Nc2ccc(NC(=O)Nc3ccc(F)cc3F)cc2)cc1,20*,-1,0,20,5
Cc1cc(=O)n2nc(N3CCCC(C(=O)NCc4ccccc4Cl)C3)sc2n1 (stereo not drawn),-8,4,-1,-3,/
Cc1ccccc1C(=O)Nc1cccc(NC(=S)NC(=O)c2cccs2)c1,50*,-1,0,1,0
CC(=O)N(C)c1ccc(OCC(O)Cn2c(C)nc3ccccc32)cc1 (stereo not drawn),1,-7,1,1,/
COc1ccc(OCC(=O)Nc2nc3ccc(NC(C)=O)cc3s2)cc1,23*,0,2,-1,8
CN(CCc1ccccc1)C(=O)c1ccc(NC(=O)Cc2cccc(NC(=O)C3CCN(C(=O)c4ccccc4)CC3)c2)cc1,-5,/,/,-12,/
SMILES,dFosB act-1,DYRK1A inh,Bfl-1 A1 inh,B2AR ag,dFosB act-2
COc1ccc(-n2c(SCC(=O)Nc3cc(C)on3)nc3c(c2=O)SCC3)cc1,2,-3,/,10,/
CCOC(=O)c1cnc(SCC(=O)Nc2sc(C)c(C)c2C#N)nc1N,45*,-1,0,2,-1
O=C(CCC(=O)Nc1ccccc1)NNC(=O)C(c1ccccc1)c1ccccc1,42*,-2,0,-1,1
CCOC(=O)c1cc2c(N)c(C(=O)c3ccc(Br)cc3)sc2[nH]c1=O,22*,8,?,-2,0
COc1ccc(NC(=O)c2cn(C)c(=O)c3cc(OC)c(OC)cc23)c(OC)c1,20*,-3,0,6,2
CC(C)(C)NS(=O)(=O)c1ccc(NC(=O)CS(=O)(=O)Cc2ccccc2)cc1,-1,8,1,4,/
Cc1c(C(=O)NN)[nH]c2ccc([N+](=O)[O-])cc12,/,/,0,-6,/
Oc1[nH]c2ccc(Br)cc2c1N=NC(=S)Nc1ccc(F)cc1,-2,8,4,16,/
CCN(CC)S(=O)(=O)c1ccc(N2CCOCC2)c(NC(=O)C2CCCO2)c1 (stereo not drawn),-9,-3,0,6,/
O=C(Nc1nc2ccccc2s1)c1cccc(S(=O)(=O)N2CCc3ccccc32)c1,34*,9,0,-5,1
CSc1cccc(NC(=O)NCc2cccc(CNC(=O)Nc3cccc(SC)c3)c2)c1,25*,-4,/,-2,5
CCC(NC(=O)c1ccccc1NC(=O)c1ccco1)C(=O)NNC(=O)c1ccc(OC)cc1 (stereo not drawn),32*,-7,0,3,2
O=[N+]([O-])c1ccc(OCCOc2ccccc2/C=N/n2cnnc2)cc1,36*,-1,0,1,5
CCOC(=O)c1c[nH][nH]c1=O,7,-5,1,-4,/
Cc1ccc(NC(=O)C2CC(=O)n3c(nc4ccccc43)N2)cc1Cl (stereo not drawn),31*,-4,-1,3,-16
Cn1cc(/C=C(\C#N)C(=O)Nc2cccc([N+](=O)[O-])c2)c2ccccc21,45*,-5,0,41,4
CS(=O)(=O)c1ccc(Cl)c(NC(=O)Cc2c(Cl)cccc2Cl)c1,41*,-5,1,-4,5
Cc1ccc(COc2ccsc2C(=O)NNC(N)=S)cc1,28*,2,0,-5,0
Cc1cccc(CCNC(=O)C2CCCN(S(=O)(=O)c3cccc4nsnc34)C2)c1 (stereo not drawn),-4,5,1,-9,/
C[C@@H]1O[C@@H](Oc2c(-c3ccc(O)c(O)c3)oc3cc(O)cc(O)c3c2=O)[C@H](O)[C@H](O)[C@H]1O,0,12,0,-5,/
CCN(C(=O)COC(=O)CCc1ccc(OC)cc1)c1c(N)n(Cc2ccccc2)c(=O)[nH]c1=O,42*,-7,/,-2,1
COc1ccc(C2c3[nH]c4ccccc4c3C[C@H]3C(=O)N(C4CCN(Cc5ccccc5)CC4)CC(=O)N23)c(OC)c1 (stereo partly drawn),21*,2,0,11,/
Cn1cccc1C(=O)NCC(c1ccco1)N1CCCCC1 (stereo not drawn),1,1,0,2,/
O=C(COc1ncnc2ccc(Br)cc12)NCc1ccco1,22*,7,-1,-10,-7
